According to ChEMBL document CHEMBL1961873, “Compounds: GSK PKIS; Assays: Nanosyn kinase panel” (2012):

Assays:
[1] = target: Rho-associated protein kinase 1 (Homo sapiens) (UniProt Q13464); conditions: at 1 µM;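 also: reported values are mean percent inhibition of ROCK1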
[2] = target: Rho-associated protein kinase 2 (Homo sapiens) (UniProt O75116); conditions: at 0.1 µM
[3] = target: Rho-associated protein kinase 2 (Homo sapiens) (UniProt O75116); conditions: at 1 µM
[4] = target: Ribosomal protein S6 kinase alpha-1 (Homo sapiens) (UniProt Q15418); conditions: at 0.1 µM
[5] = target: Ribosomal protein S6 kinase alpha-1 (Homo sapiens) (UniProt Q15418); conditions: at 1 µM
[6] = target: Ribosomal protein S6 kinase alpha-3 (Homo sapiens) (UniProt P51812); conditions: at 0.1 µM
[7] = target: Ribosomal protein S6 kinase alpha-3 (Homo sapiens) (UniProt P51812); conditions: at 1 µM
[8] = target: Ribosomal protein S6 kinase alpha-2 (Homo sapiens) (UniProt Q15349); conditions: at 0.1 µM
[9] = target: Ribosomal protein S6 kinase alpha-2 (Homo sapiens) (UniProt Q15349); conditions: at 1 µM
[10] = target: Ribosomal protein S6 kinase alpha-6 (Homo sapiens) (UniProt Q9UK32); conditions: at 0.1 µM
[11] = target: Ribosomal protein S6 kinase alpha-6 (Homo sapiens) (UniProt Q9UK32); conditions: at 1 µM
[12] = target: T1, Serine/threonine-protein kinase Sgk1 (Homo sapiens) (UniProt O00141); conditions: at 0.1 µM
T1 sequence (whole entry): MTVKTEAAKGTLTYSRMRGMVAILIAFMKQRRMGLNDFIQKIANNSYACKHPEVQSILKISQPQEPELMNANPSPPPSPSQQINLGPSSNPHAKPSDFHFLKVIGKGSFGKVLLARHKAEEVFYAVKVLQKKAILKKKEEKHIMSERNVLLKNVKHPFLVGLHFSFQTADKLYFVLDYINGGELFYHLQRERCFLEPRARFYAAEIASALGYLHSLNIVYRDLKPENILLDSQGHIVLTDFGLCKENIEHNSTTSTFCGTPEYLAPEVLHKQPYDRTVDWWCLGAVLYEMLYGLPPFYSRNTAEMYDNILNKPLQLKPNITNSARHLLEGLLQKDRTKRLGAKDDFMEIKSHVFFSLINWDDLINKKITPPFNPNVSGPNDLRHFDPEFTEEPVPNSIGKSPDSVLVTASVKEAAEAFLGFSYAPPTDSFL

[13] = target: T1, Serine/threonine-protein kinase Sgk1 (Homo sapiens); conditions: at 1 µM
[14] = target: T2, Serine/threonine-protein kinase Sgk2 (Homo sapiens) (UniProt Q9HBY8); conditions: at 0.1 µM
T2 sequence (whole entry): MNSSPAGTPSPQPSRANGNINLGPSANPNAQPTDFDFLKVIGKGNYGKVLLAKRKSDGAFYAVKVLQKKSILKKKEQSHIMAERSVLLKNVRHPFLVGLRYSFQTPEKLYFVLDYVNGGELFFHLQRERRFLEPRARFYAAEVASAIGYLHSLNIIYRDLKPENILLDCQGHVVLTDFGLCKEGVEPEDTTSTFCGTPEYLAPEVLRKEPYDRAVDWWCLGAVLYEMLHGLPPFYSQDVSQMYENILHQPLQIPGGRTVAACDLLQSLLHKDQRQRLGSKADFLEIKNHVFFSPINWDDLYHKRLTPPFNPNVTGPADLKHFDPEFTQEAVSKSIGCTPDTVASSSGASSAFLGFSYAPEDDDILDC

[15] = target: T2, Serine/threonine-protein kinase Sgk2 (Homo sapiens); conditions: at 1 µM
[16] = target: T3, Serine/threonine-protein kinase Sgk3 (Homo sapiens) (UniProt Q96BR1); conditions: at 0.1 µM
T3 sequence (whole entry): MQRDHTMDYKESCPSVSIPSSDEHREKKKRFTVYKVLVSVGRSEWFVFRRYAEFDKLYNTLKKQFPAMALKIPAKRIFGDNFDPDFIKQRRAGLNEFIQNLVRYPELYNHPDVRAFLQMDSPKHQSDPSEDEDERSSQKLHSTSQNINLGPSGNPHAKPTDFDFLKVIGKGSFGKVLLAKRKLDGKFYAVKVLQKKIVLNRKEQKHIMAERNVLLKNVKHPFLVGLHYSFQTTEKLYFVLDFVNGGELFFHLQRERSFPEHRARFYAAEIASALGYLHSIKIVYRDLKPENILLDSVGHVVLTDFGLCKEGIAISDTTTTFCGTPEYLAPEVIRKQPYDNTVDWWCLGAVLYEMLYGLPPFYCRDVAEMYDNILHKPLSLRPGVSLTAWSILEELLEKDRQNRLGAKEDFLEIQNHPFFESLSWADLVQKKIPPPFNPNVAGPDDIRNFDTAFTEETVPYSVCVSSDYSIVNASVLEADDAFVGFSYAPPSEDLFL

[17] = target: T3, Serine/threonine-protein kinase Sgk3 (Homo sapiens); conditions: at 1 µM
[18] = target: 5'-AMP-activated protein kinase catalytic subunit alpha-1 (Homo sapiens) (UniProt Q13131); conditions: at 0.1 µM
[19] = target: 5'-AMP-activated protein kinase catalytic subunit alpha-1 (Homo sapiens) (UniProt Q13131); conditions: at 1 µM
[20] = target: 5'-AMP-activated protein kinase catalytic subunit alpha-2 (Homo sapiens) (UniProt P54646); conditions: at 0.1 µM;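 also: mean inhibition measured on the AMPK complex of alpha2, beta1 and gamma1 subunits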
Sequence of 5'-AMP-activated protein kinase catalytic subunit alpha-2 (Homo sapiens) (P54646 whole entry, looked up): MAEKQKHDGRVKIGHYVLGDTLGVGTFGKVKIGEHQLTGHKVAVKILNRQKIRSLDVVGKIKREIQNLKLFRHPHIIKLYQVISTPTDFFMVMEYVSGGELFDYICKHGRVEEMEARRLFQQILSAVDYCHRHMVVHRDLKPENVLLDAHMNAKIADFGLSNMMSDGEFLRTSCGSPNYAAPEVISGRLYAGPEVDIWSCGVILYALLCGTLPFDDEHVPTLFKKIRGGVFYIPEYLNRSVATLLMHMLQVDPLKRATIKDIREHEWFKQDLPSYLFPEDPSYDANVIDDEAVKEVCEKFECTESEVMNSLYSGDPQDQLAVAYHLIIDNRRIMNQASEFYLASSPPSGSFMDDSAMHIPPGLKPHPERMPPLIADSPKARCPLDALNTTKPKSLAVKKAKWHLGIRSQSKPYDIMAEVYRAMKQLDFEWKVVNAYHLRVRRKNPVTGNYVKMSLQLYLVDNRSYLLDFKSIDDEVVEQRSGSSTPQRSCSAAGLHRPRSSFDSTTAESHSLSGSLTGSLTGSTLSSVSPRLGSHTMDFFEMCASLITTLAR

Sequence of Ribosomal protein S6 kinase alpha-1 (Homo sapiens) (Q15418 whole entry): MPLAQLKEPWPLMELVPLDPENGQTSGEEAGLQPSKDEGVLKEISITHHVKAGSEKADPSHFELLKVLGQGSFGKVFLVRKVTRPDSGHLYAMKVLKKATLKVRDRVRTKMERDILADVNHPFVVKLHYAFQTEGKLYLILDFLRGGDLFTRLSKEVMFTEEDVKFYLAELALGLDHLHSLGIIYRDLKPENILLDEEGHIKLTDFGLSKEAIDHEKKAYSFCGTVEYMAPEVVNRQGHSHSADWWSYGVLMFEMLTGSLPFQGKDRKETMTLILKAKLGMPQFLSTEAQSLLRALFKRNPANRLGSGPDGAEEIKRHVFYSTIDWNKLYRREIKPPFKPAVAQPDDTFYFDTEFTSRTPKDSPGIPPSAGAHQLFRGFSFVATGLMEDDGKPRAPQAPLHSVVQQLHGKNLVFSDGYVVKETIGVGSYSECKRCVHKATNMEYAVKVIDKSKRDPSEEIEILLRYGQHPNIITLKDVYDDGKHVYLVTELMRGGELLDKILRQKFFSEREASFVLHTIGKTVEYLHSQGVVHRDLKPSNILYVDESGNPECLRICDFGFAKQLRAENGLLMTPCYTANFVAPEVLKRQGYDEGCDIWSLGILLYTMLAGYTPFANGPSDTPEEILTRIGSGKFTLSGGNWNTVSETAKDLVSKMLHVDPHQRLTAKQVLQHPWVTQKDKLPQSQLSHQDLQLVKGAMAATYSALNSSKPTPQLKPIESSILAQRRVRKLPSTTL
Sequence of Ribosomal protein S6 kinase alpha-2 (Homo sapiens) (Q15349 whole entry): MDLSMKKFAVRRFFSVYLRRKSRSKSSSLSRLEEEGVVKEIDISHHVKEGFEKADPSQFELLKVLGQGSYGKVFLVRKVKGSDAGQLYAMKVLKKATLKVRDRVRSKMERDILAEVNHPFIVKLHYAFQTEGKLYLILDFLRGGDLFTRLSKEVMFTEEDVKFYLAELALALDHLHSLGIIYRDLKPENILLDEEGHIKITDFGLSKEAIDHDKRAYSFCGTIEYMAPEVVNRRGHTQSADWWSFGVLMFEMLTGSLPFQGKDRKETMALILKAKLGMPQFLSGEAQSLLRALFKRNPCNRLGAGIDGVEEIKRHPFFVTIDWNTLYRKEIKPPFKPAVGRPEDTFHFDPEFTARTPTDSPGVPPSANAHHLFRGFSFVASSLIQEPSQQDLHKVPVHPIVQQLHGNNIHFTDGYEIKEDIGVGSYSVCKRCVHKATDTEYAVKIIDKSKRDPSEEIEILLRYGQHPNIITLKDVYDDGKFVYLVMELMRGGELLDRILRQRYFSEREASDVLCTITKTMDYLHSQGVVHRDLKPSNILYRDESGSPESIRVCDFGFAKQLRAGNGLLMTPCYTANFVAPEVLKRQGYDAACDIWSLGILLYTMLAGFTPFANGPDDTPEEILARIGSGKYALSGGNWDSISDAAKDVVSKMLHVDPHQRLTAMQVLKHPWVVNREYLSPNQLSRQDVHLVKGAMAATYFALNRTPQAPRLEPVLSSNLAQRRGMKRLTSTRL
Sequence of 5'-AMP-activated protein kinase catalytic subunit alpha-1 (Homo sapiens) (Q13131 whole entry, looked up): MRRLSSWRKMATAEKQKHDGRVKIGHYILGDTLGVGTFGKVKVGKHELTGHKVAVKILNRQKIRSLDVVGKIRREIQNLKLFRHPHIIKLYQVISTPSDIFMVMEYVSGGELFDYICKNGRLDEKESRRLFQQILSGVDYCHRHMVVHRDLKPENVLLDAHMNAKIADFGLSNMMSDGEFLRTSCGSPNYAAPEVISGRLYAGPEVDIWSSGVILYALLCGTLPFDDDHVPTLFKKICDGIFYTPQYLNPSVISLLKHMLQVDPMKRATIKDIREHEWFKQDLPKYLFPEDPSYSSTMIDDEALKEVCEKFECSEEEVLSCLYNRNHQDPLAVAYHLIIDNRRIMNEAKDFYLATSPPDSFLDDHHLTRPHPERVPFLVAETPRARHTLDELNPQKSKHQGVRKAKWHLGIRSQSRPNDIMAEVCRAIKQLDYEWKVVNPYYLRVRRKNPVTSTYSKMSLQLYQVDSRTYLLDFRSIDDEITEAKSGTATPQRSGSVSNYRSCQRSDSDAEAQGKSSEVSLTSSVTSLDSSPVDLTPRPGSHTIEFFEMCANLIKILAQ
Sequence of Rho-associated protein kinase 1 (Homo sapiens) (Q13464 2-1354 limits assumed): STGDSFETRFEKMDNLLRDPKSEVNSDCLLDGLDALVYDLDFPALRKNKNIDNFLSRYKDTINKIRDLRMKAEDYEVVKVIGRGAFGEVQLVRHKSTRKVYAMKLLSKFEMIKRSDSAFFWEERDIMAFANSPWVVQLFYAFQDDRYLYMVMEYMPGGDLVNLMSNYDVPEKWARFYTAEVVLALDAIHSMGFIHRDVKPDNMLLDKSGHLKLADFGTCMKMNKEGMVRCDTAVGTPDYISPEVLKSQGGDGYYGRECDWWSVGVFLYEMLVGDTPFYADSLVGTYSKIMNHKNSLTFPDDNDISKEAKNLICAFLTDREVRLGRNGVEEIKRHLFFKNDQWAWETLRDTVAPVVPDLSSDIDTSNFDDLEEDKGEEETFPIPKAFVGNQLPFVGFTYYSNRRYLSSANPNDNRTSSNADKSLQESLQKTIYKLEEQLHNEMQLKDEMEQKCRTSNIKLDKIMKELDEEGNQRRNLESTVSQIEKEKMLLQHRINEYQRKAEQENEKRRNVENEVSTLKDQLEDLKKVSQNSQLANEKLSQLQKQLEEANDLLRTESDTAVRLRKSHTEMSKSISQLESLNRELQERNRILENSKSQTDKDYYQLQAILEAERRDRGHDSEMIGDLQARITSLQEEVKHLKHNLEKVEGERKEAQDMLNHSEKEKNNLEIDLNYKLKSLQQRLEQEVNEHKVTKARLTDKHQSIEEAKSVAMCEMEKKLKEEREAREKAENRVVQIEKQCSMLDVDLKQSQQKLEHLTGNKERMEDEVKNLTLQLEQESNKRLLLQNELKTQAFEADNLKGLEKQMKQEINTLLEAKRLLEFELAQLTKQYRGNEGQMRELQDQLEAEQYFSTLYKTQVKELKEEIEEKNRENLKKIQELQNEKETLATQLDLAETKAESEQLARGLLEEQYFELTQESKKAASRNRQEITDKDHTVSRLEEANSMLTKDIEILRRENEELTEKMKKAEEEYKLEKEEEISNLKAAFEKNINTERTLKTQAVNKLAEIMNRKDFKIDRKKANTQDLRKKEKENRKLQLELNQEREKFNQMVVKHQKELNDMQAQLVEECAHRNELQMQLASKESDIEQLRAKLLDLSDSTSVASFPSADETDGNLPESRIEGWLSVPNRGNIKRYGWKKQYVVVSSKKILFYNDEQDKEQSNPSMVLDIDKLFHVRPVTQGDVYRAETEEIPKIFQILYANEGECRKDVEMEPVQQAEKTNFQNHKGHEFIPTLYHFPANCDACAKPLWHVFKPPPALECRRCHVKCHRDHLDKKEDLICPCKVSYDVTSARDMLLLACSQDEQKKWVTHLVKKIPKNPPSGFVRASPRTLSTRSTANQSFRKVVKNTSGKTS
Sequence of Ribosomal protein S6 kinase alpha-6 (Homo sapiens) (Q9UK32 whole entry): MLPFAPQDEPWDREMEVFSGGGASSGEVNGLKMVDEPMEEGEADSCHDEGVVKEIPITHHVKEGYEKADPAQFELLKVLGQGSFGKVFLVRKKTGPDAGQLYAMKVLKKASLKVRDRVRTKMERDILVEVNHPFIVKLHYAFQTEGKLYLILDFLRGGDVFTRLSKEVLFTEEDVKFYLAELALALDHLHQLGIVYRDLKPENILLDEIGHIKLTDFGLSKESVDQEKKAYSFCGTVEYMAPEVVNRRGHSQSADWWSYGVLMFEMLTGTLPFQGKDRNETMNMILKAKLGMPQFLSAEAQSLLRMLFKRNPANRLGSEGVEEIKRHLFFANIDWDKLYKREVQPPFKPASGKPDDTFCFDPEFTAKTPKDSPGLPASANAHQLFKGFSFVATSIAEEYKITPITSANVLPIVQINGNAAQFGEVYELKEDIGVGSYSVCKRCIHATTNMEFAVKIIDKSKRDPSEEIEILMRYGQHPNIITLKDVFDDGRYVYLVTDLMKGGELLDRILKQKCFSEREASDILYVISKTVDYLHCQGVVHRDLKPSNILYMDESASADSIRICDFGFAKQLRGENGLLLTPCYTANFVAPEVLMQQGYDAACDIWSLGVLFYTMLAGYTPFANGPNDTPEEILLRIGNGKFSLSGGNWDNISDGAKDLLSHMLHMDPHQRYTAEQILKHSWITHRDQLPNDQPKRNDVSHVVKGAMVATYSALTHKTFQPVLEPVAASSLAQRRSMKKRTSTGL

SMILES	inhibition [1] [%]	inhibition [2] [%]	inhibition [3] [%]	inhibition [4] [%]	inhibition [5] [%]	inhibition [6] [%]	inhibition [7] [%]	inhibition [8] [%]	inhibition [9] [%]	inhibition [10] [%]	inhibition [11] [%]	inhibition [12] [%]	inhibition [13] [%]	inhibition [14] [%]	inhibition [15] [%]	inhibition [16] [%]	inhibition [17] [%]	inhibition [18] [%]	inhibition [19] [%]	inhibition [20] [%]
Cc1cc(Cl)cc2c1NC(=O)C2=NNc1ccc(S(N)(=O)=O)cc1	0.46	2.77	4.97	2.28	4.19	1.6	3.02	2.57	1.19	0.74	1.2	2.17	3.67	1.33	7.78	2.89	5.67	1.67	4.05	-0.13
CCS(=O)(=O)c1ccc(OC)c(Nc2nccc(N(C)c3ccc4c(C)n[nH]c4c3)n2)c1	2.51	2.12	4.04	-0.57	3.78	-0.28	0.94	-0.47	1.56	-1.99	-0.55	2.43	2.8	4.15	2.6	3.28	1.75	1.93	2.62	2.9
CN(C)CCCn1c(-c2nonc2N)nc2cnccc21	32.8	11.6	45.3	2.28	11.8	1.45	6.61	4.55	16.4	1.79	4.47	2.27	4.15	2.98	2.34	2.21	3.38	2.93	2.04	3.05
COC(=O)Nc1nc2cc(Oc3ccc(NC(=O)Nc4cccc(Br)c4)cc3)ccc2[nH]1	7.16	3.44	6.83	1.44	1.53	1.69	0.56	1.65	2.4	1.97	1.35	4.42	6.16	2.07	3.07	2.77	3.45	2.86	2.58	0.56
COC(=O)c1ccc2c(c1)C(=Cc1cc(Br)c(O)c(Br)c1)C(=O)N2	1.74	1.52	3.89	1.5	6.51	1.97	4.23	3.99	6.79	2.52	7.3	1.67	5.36	5.27	12.1	3.08	3.5	2.71	6.28	8.21
CC(C)c1ccc(Nc2nccc(-c3cnn4ncccc34)n2)cc1	10.9	5.29	24.7	0.96	3.69	-0.01	2.08	0.12	2.76	-0.42	1.84	1.8	3.19	0.34	3.21	2.01	0.79	1.84	3.55	2.35
Nc1nccc(C#Cc2cncnc2Nc2ccc(OCc3cccc(F)c3)c(Cl)c2)n1	3.74	2.53	4.22	1.3	2.85	0.4	0.81	2.21	2.85	0.59	1	2.17	2.96	1.54	3.69	2.12	3.95	3.13	5.37	1.22
O=C(Nc1ccc(Oc2ccc3[nH]c(NC(=O)c4ccco4)nc3c2)cc1)Nc1cc(C(F)(F)F)ccc1F	26.5	4.21	31.3	1.39	10.2	1.5	6.22	5.27	35.7	0.96	3.95	0.67	-0.62	0.44	2.52	0.1	-0.97	1.07	2.39	1.95
CC(C)c1ccc2c(c1)NC(=O)/C2=N/Nc1ccc(S(N)(=O)=O)cc1	-1.28	-1.58	-0.82	0.52	0.63	-0.56	2.05	1	2.15	-0.83	0.17	0.54	0.73	5.31	-4.03	4.97	-1.88	-0.83	0.29	1.03
c1ccc(Nc2ncc(-c3ccccc3)o2)cc1	2.73	4.11	2.92	2.02	2.37	0.46	0.02	3.77	3.41	2.12	3.23	2.66	4	2.47	0.08	4.53	2.32	2.6	4.99	7.1
Cc1ccc(NC(=O)CC2CC2)cc1-c1ccc(C(=O)NCC2CC2)cc1	2.07	3.27	5.25	1.91	2.35	0.73	1.14	1.88	2.04	1.16	1	2.06	4.1	4.31	1.34	2.72	0.18	1.98	3.58	1
